How the values were obtained:
Assay in all cases: PBM binding z-score (relative to random genomic background probes); higher = stronger binding; sequences stand for … in GC…GCGATTGACAGCGTAGAATGAAGG
[1] = test system: RARb homodimer (NR concentration 270 nM)
Procedure, shortened: (§1)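 On custom Agilent 4×180K arrays, double-stranded probes with 34-nt variable regions carried direct-repeat seeds, single-nucleotide variants, half-site ablations or random human genomic background. Ligand-free nuclear receptor dimers were applied for 1 h, and binding was read with antibodies against each partner (one per run). Binding z-scores come from regression-normalized fluorescence, with the random background probes as reference.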

[2] = test system: RARg:RXRa (NR concentration 270 nM, RXRa partner concentration 90 nM)
Procedure, shortened: as §1

[3] = test system: RARg homodimer (NR concentration 270 nM)
Procedure, shortened: as §1

[4] = test system: RXRa DBDmut IVT, anti-RXR (DBD mutation: RXRa K156A/R161A, NR concentration 90 nM)
Procedure, shortened: as §1

[5] = test system: RXRa homodimer (NR concentration 180 nM)
Procedure, shortened: as §1

[6] = test system: THRa:RXRa (NR concentration 90 nM, RXRa partner concentration 90 nM)
Procedure, shortened: as §1

[7] = test system: THRa homodimer (NR concentration 90 nM)
Procedure, shortened: as §1

[8] = test system: VDR homodimer (NR concentration 270 nM)
Procedure, shortened: as §1

Row | Sequence | PBM binding z-score [1] | PBM binding z-score [2] | PBM binding z-score [3] | PBM binding z-score [4] | PBM binding z-score [5] | PBM binding z-score [6] | PBM binding z-score [7] | PBM binding z-score [8]
1 | ATCTCTAGGCAACCAAGTTCAGTGAATGCCGAAC | 1.25 | 0.473 | 0.591 | 0.688 | 0.505 | 0.9 | -0.255 | 2.3
2 | ATCGAAAGCTCGAGGTGAGTATAGAGAAAGGGAA | -0.503 | 0.0363 | 0.189 | -0.888 | -0.0727 | 0.963 | -0.199 | -0.71
3 | AGTCAAAATTCAGGACGAGGTAACGTAAAGCACG | -0.0538 | 0.203 | 0.422 | -0.303 | 0.601 | 1.99 | 1.64 | 0.0292
4 | TAGCTTAGGTCATTCAGGGGCCAGTATAGAAAGC | 3.41 | 6.43 | 5.18 | 2.36 | 3.35 | 3.72 | 1.83 | 1.69
5 | CCTAGTTGGTCAAGGTCATACACGCTATAGGTAC | 4.18 | 4.12 | 4.33 | 2.53 | 4.46 | 4.03 | 3.75 | 4.48
6 | GCTGCTAGGTCAACTAATGGTCAGCTAAAGCTCG | 3.51 | 5.28 | 5.52 | 1.38 | 2.65 | 2.74 | 0.777 | -0.0577
7 | GATACAGGGTCAGCTATAGGCCAGAGTATGGAAA | 2.93 | 5.42 | 4.73 | 1.34 | 4.02 | 2.6 | 0.272 | 0.536
8 | TCTGCTACGTCAACGATGGTCAGCTAATCTGCTA | -0.67 | -0.316 | -0.0659 | 0.0473 | -0.261 | -0.616 | -0.92 | -1.61
9 | AATACAGGGTCACTAAGCCAGAGTAGGTACGAAT | 3.03 | 5.07 | 4.83 | 2.77 | 5.39 | 3.33 | 1.13 | 2.35
10 | ACAGACAGGTGATGAATGTAACTCAGGCTATCAT | -0.0762 | 0.375 | 0.506 | -0.126 | 0.591 | 0.0526 | -0.294 | -0.0787
11 | AGAATGAGGTTAAGATCAGGGAGACAGAATACAT | 1.15 | 1.94 | 1.5 | 1.06 | 2.49 | 2.55 | 0.979 | 0.818
12 | GGAACGAGGGCATTCGAGTTGATAGTATGGCGAT | 0.948 | 1.22 | 1.61 | 3.39 | 0.99 | 3.38 | 0.0512 | 3.37
13 | GATACAGGGTCAAGGCCAGGGTACGCGTATTGAT | 3.96 | 5.8 | 4.85 | 2.61 | 5.97 | 3.95 | 1.51 | 2.65
14 | ATATGTAGGTTAAGGGTCATTCATGTTGGTTCGC | 4.2 | 4.74 | 3.5 | 2.3 | 6.14 | 3.43 | 1.52 | 4.27
15 | GGAACGAGGGCAGAGTTGATAGCATCTGTCGACG | 0.448 | 0.934 | 1.12 | 1.49 | 0.588 | 0.324 | -0.629 | 0.314
16 | AGCTCTAGGTAACCAAGTTCAGTGAATGCCGAAC | 1.25 | 0.159 | 0.348 | 0.428 | 0.269 | 1.14 | 0.629 | 2.43
17 | CCTCGGAGGACAACGGGAGGTCAGAGCTGCCAGA | 3.43 | 3.93 | 3.4 | -0.419 | 1.76 | 3.04 | 1.32 | 1.08
18 | GCTAGTTGGTCAGTAAAAGGCCACACACCGGTCG | 1.83 | 0.944 | 0.676 | -0.169 | 0.227 | 0.0278 | -0.175 | -0.584
19 | ACAGACAGGTGATGAAGATAACTCAGGCTATCAT | 0.036 | 0.0914 | 0.567 | -0.415 | 0.164 | 0.061 | -0.111 | -0.302

Row | Sequence | PBM binding z-score [1] | PBM binding z-score [2] | PBM binding z-score [3] | PBM binding z-score [4] | PBM binding z-score [5] | PBM binding z-score [6] | PBM binding z-score [7] | PBM binding z-score [8]
20 | TATACAGGGTCAAAGACCAGAGTACGAATGTCGA | 2.94 | 5.15 | 4.53 | 2.82 | 5.89 | 3.2 | 0.651 | 2.81
21 | CGAACGAGGGCATGAGTTGATGGCAAATGCCGAT | 0.659 | 1.25 | 1.6 | 2.05 | 0.973 | 1.08 | -0.389 | 1.31
22 | ATCGAAAGGTCGACTAGGTGAGTATACACCGTTT | 2.66 | 4.11 | 3.91 | 0.992 | 4.12 | 2.86 | 0.0406 | 1.09
23 | TCGAGTAGGTTAGTCGGGGCATCCAGCCAACATA | 0.213 | 0.0156 | -0.131 | -0.109 | 0.28 | 1.05 | -0.433 | -0.177
24 | CCTCGGAGGACAACTGGAGGTCAGAGCTGCCAGA | 3.7 | 4.12 | 4.11 | 0.362 | 2.22 | 2.7 | 1.3 | 1.48
25 | GCTATTTGTTGAAAGGGCAACCGAATGATTCTCG | 2.2 | 1.01 | 1.26 | 1.28 | 0.98 | 0.638 | 0.181 | 0.657
26 | CCTTACGGGCCAAGGTTATAGCACGGGTGGTACG | 0.655 | 0.306 | 0.628 | -1.14 | 0.273 | 0.713 | 0.104 | 0.207
27 | ACAGACAGGTGAGTCAAGGTAACTCAGCTGGACG | 0.0236 | 0.322 | 0.586 | -0.585 | 0.518 | 3.73 | 0.299 | -0.203
28 | TTACCAAGGTGAGCTGAGGACGTTGATCCAACTC | 0.308 | 0.112 | 0.436 | -0.741 | -0.041 | 4.53 | 1.6 | -0.0863
29 | AGCGAAAGGTCGACGAGGTGAGTATACACCGTTT | 2.99 | 4.23 | 4.03 | 0.801 | 4.4 | 3.75 | 0.716 | 0.753
30 | CGTCCAAGGTAAAGGTCAGTGAAAGAGACTCGAA | 4.43 | 4.58 | 5.49 | 0.687 | 4.48 | 3.2 | 0.7 | 0.765
31 | ATATGTAGGTGACATCCGGGTCATTCAGGCTATG | 2.79 | 3.31 | 1.95 | 0.715 | 3.03 | 3.53 | 2.11 | 2.66
32 | CCTACTGGGCCAAAGGTCATTAATTCCAATGCTC | 4.19 | 5.3 | 4.49 | 1.34 | 6.16 | 3.01 | 0.695 | 2.77
33 | TAGACTAGGTCATGGGCCAGTATACCACGCGAAC | 2.68 | 3.79 | 4.47 | -0.0129 | 2.96 | 2.73 | 0.989 | 0.435
34 | ACAGACAGGTGGGTGAAGGTAACTCAGCTGGACG | 0.378 | 0.052 | 0.248 | -0.598 | 0.193 | 0.52 | -0.174 | -0.176
35 | TAGCCTAGGTCATTCAGGGTCCAGTATAGAAAGC | 3.02 | 4.74 | 4.16 | 2 | 3.11 | 4.2 | 0.899 | 2.74
36 | CTCGAAAGGTCGGTTGAGGTGGGTATACGGATAA | 1.83 | 2.28 | 2.25 | 0.695 | 1.86 | 4.1 | 0.422 | 1.06
37 | GTACCAAGGTCAATAGGTCGTTGATGAGTAGGCG | 4.86 | 6.58 | 5.59 | 2.86 | 5.66 | 3.68 | 1.77 | 2.55
